These results are taken from PubChem BioAssay (NCATS).

Holding throughout (assay): qHTS profiling for inhibitors of Plasmodium falciparum proliferation (AID 504749); note: nearly all actives have a fitted effect of over 60% in size
Settings in all cases: P. falciparum in erythrocytes, SYBR Green DNA, 72 h; series mostly up to 28.7 µM
A general note: Quantitative high-throughput screening tests each substance at several concentrations.

The subject of one experiment is FAB9. An outline of the steps:
(§1)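 P. falciparum-infected erythrocytes (0.3% parasitemia, 2.5% hematocrit final) were exposed to compounds for 72 h at 37 C in 5% CO2, then lysed with SYBR Green buffer overnight at room temperature; parasite DNA fluorescence was normalized to artemisinin and DMSO controls.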

Another experiment deals with GB4. A digest of the protocol:
as §1

Another experiment has as its system HB3. An outline of the steps: as §1
A further experiment has as its system ICS. A digest of the protocol:
as §1

For the next experiment, the system named is JCK. A digest of the protocol:
as §1

The next experiment has as its system N140. A digest of the protocol:
as §1

The next experiment has as its system P93_24. An outline of the steps:
as §1

For a further experiment, the system named is P94_40. An outline of the steps:
as §1

A further experiment deals with PAD. A digest of the protocol: as §1
The subject of the next experiment is PC15. An outline of the steps:
as §1

Where “and” joins values, the source holds several entries; their conditions need not be identical. Identical values can stand only once. Records with an inconclusive call do not appear. Calls of active or inactive are those of the source. Calls come from the whole dose curve; as a rule, active = well fitted inhibition curve with a large enough effect; inconclusive = small, poorly fitted or top-dose-only effect; inactive = flat fitted curve, though single readings scatter.
Potency is the fitted concentration of half-maximal effect.

For `N#CN`, the Potency result with FAB9, in the experiment with GB4, in the experiment on HB3, in the experiment on ICS, in the experiment with JCK and in the experiment on N140 was “inactive” throughout. Further, the Potency result in the experiment with P93_24, in the experiment on P94_40, with PAD and in the experiment on PC15 was “inactive” each time.
As for `O=[N+]([O-])c1cc(I)c(O)c(I)c1`, the Potency entry in the experiment with FAB9, in the experiment on GB4, in the experiment with HB3, in the experiment on ICS, in the experiment on JCK and with N140 was “inactive” in each case. The Potency entry in the experiment on P93_24, with P94_40, in the experiment with PAD and in the experiment with PC15 was “inactive” in each case.
For `C#CC(C)(O)CC` (stereo not drawn), the Potency entry in the experiment with FAB9, in the experiment with GB4, in the experiment with HB3, in the experiment with ICS, with JCK and with N140 was “inactive” in each case. Also, the Potency result with P93_24, with P94_40, in the experiment on PAD and in the experiment on PC15 was “inactive” each time.
With `O=C(NCNC(=O)NC1C(=O)NC(=O)N1CO)NC1C(=O)NC(=O)N1CO` (stereo not drawn), the Potency entry in the experiment with FAB9, in the experiment with GB4, in the experiment with HB3, in the experiment with ICS, with JCK and with N140 was “inactive” throughout. Besides, the Potency result in the experiment on P93_24, in the experiment with P94_40, with PAD and with PC15 was “inactive” each time.
As for `CC(C)(O)C1C2OC(=O)C1C1(O)CC3OC34C(=O)OC2C14C` (stereo not drawn), the Potency result with FAB9, with GB4, with HB3, with ICS, in the experiment on JCK and in the experiment with N140 was “inactive” in each case. Moreover, the Potency entry with P93_24, with P94_40, in the experiment with PAD and in the experiment on PC15 was “inactive” each time.
As for `Clc1ccccc1Cl`, the Potency result in the experiment with FAB9, with GB4, in the experiment on HB3, with ICS, in the experiment with JCK and with N140 was “inactive” throughout. Also, the Potency result in the experiment on P93_24, in the experiment with P94_40, in the experiment with PAD and in the experiment on PC15 was “inactive” in each case.
For the molecule `CNC(C)C(O)c1ccc(O)cc1` (stereo not drawn), the Potency entry in the experiment with FAB9, in the experiment on GB4, with HB3, in the experiment on ICS, with JCK and with N140 was “inactive” throughout. Besides, the Potency entry with P93_24, in the experiment with P94_40, with PAD and in the experiment with PC15 was “inactive” throughout.
Regarding `Cn1sc(Cl)cc1=O`, the Potency entry in the experiment with FAB9, in the experiment with GB4, in the experiment with HB3, in the experiment on ICS, in the experiment with JCK and in the experiment with N140 was “inactive” each time. Besides, the Potency entry in the experiment on P93_24, in the experiment with P94_40, in the experiment on PAD and in the experiment on PC15 was “inactive” each time.
Turning to `CC(C)(C)c1cc(O)ccc1O`, the Potency in the experiment with GB4 is 3.79 µM (active) and 12 µM (active); in the experiment on HB3 it was 10 µM (active); in the experiment with ICS, 3.16 µM (active) and 2 µM (active); in the experiment on N140, 11.2 µM (active); in the experiment on P93_24 it was 11.2 µM (active) and 8.91 µM (active); in the experiment with P94_40, 7.08 µM (active) and 12.6 µM (active). The Potency with PAD and in the experiment with PC15 was 11.2 µM (active) in each case.
Regarding `CC1CCC(C(C)C)C(OC(=O)c2ccccc2N)C1` (stereo not drawn), the Potency entry in the experiment with FAB9, with JCK, in the experiment on N140, with P93_24 and with PAD was “inactive” each time.
Regarding `O=C1CN=C(c2ccccc2)c2cc(Cl)ccc2N1CC1CC1`, the Potency result in the experiment on FAB9, in the experiment on GB4, in the experiment on HB3, with JCK, in the experiment on N140 and in the experiment on P93_24 was “inactive” in each case. Also, the Potency result with P94_40, in the experiment on PAD and with PC15 was “inactive” in each case.
Turning to `N#CC(C#N)=Cc1cc(O)c(O)c(O)c1`, the Potency is 10.7 µM (active) in the experiment with GB4; 8.91 µM (active) in the experiment on HB3; 2.82 µM (active) in the experiment with ICS; 15.8 µM (active) in the experiment on N140; 5.01 µM (active) in the experiment with P93_24; 11.2 µM (active) in the experiment with P94_40. Also, the values for the Potency with PAD and in the experiment on PC15 were 7.08 µM (active) and 6.31 µM (active), respectively.
Turning to `CCNC(C)Cc1cccc(C(F)(F)F)c1` (stereo not drawn), the Potency entry with FAB9, in the experiment with HB3, with ICS, in the experiment on JCK, in the experiment on N140 and in the experiment on P93_24 was “inactive” in each case. The Potency result in the experiment on P94_40, in the experiment with PAD and with PC15 was “inactive” each time.
With `CC(=O)O[C@H]1CC[C@H]2[C@@H]3CCC4=CC(=O)CCC4=C3C=C[C@]12C`, the Potency entry with FAB9, in the experiment on HB3, in the experiment on ICS, in the experiment on JCK, in the experiment with N140 and in the experiment with P93_24 was “inactive” in each case. The Potency result in the experiment on PAD and in the experiment with PC15 was “inactive” in each case.
As for `CCC1(c2ccccc2)C(=O)NC(=O)N(C)C1=O` (stereo not drawn), the Potency result with FAB9, in the experiment with JCK and in the experiment with P94_40 was “inactive” throughout. For the same molecule, the Potency is 11.2 µM (active) in the experiment on HB3 and 3.98 µM (active) in the experiment with ICS.
`CCCC(=O)OC(C(Cl)(Cl)Cl)P(=O)(OC)OC` (stereo not drawn): the Potency result in the experiment with FAB9, with GB4, in the experiment with HB3, in the experiment on JCK, in the experiment on N140 and in the experiment with PAD was “inactive” in each case.
Regarding `OC(c1ccccc1)(c1ccccc1)C1CN2CCC1CC2` (stereo not drawn), the Potency entry with FAB9, in the experiment with HB3, with JCK, with N140, with P93_24 and in the experiment with P94_40 was “inactive” each time.
Take `c1ccc(C2(N3CCCC3)CCCCC2)cc1`: the Potency in the experiment with GB4 was 12 µM (active); with N140, 12.6 µM (active); with P93_24, 5.62 µM (active). Besides, the Potency entry in the experiment on JCK and in the experiment with P94_40 was “inactive” in each case.
Take `CNC(=O)Oc1ccccc1C(=O)Nc1ccccc1`: the Potency result with FAB9, in the experiment on HB3 and in the experiment with PC15 was “inactive” in each case. Besides, the Potency in the experiment with GB4 was 15.1 µM (active); in the experiment on ICS, 12.6 µM (active).
On to `O=S(=O)(O)c1cc(O)ccc1O`, for which the Potency entry in the experiment with FAB9, in the experiment on HB3, with ICS, in the experiment with JCK, with N140 and in the experiment on P93_24 was “inactive” throughout. The Potency entry in the experiment with P94_40, in the experiment on PAD and with PC15 was “inactive” each time.
Take `c1cc2c(c(NC3=NCCN3)c1)CCCC2`: the Potency entry in the experiment with FAB9, in the experiment with HB3, with JCK, with N140, in the experiment on P93_24 and with P94_40 was “inactive” in each case. Also, the Potency result in the experiment with PAD was “inactive”.
For the molecule `CN1CCCC(=C(c2cccs2)c2cccs2)C1`, the Potency entry in the experiment on FAB9, in the experiment on HB3, in the experiment with JCK and in the experiment with PC15 was “inactive” throughout. Further, the Potency in the experiment on GB4 was 8.49 µM (active).
Take `CCC(=O)O[C@@](Cc1ccccc1)(c1ccccc1)[C@@H](C)CN(C)C`: the Potency entry with FAB9, with HB3, in the experiment with JCK, with P94_40 and in the experiment with PAD was “inactive” each time.
Turning to `C=CCC1(C(C)CCC)C(=O)N=C(S)NC1=O` (stereo not drawn), the Potency result with FAB9, in the experiment on HB3, with ICS, in the experiment with JCK, with N140 and in the experiment on P93_24 was “inactive” each time. The Potency entry in the experiment with P94_40, in the experiment with PAD and with PC15 was “inactive” throughout.
Turning to `CCCN1CCCC2Cc3[nH]ncc3CC21` (stereo not drawn), the Potency entry in the experiment with FAB9, with HB3, in the experiment with ICS, in the experiment with JCK, in the experiment on N140 and in the experiment with P93_24 was “inactive” each time. The Potency entry in the experiment with P94_40, in the experiment on PAD and in the experiment with PC15 was “inactive” throughout.
In the case of `CC12NC(Cc3ccccc31)c1ccccc12` (stereo not drawn), the Potency result in the experiment on FAB9, in the experiment with HB3, with JCK, in the experiment with N140, with PAD and in the experiment with PC15 was “inactive” each time. Further, the Potency in the experiment on P93_24 is 10 µM (active).
`CC(C)Nc1ccc(Nc2ccccc2)cc1`: the Potency with FAB9 is 10 µM (active); in the experiment with GB4 it was 5.36 µM (active); with ICS, 7.08 µM (active); in the experiment with N140, 7.94 µM (active); in the experiment on P93_24 it was 7.94 µM (active); in the experiment on P94_40, 8.91 µM (active). Besides, in the experiment on PAD, the Potency is 10 µM (active).
With `CCN(CC)C(=O)/C(Cl)=C(\C)OP(=O)(OC)OC`, the Potency result with FAB9, in the experiment with HB3, with ICS, with JCK, in the experiment with N140 and in the experiment with P93_24 was “inactive” throughout. In addition, the Potency result in the experiment on P94_40, in the experiment on PAD and with PC15 was “inactive” in each case.
For `O=c1c2ccccc2[se]n1-c1ccccc1`, the Potency entry in the experiment on FAB9, in the experiment on HB3 and in the experiment on JCK was “inactive” in each case.
In the case of `CCOP(=O)(OCC)O/C(=C/Cl)c1ccc(Cl)cc1Cl`, the Potency result in the experiment on FAB9, in the experiment on HB3, in the experiment on JCK, in the experiment on N140, in the experiment on PAD and in the experiment with PC15 was “inactive” throughout.
`C[C@@H](Cc1ccccc1)NCCC(c1ccccc1)c1ccccc1`: the Potency entry in the experiment with FAB9 and in the experiment on JCK was “inactive” in each case. In the experiment with ICS, the Potency was 3.16 µM (active).
